Only some compounds are listed: those with a hit (about 2.3% of all), similar ones and a draw of the others.
TRPV1 potentiator: human TRPV1 potentiation | TRPV1-expressing cells, Fluo-8 calcium influx, capsaicin EC20 potentiation | Q8NER1 | potentiation, % at 8.33 µM | hit rate 0.02% among 320,000 | AID 540277; in the data active = potentiation above about 80%; inconclusive = between about 30% and that limit; note: 0% is about no effect
Target sequence (Q8NER1 whole entry, looked up): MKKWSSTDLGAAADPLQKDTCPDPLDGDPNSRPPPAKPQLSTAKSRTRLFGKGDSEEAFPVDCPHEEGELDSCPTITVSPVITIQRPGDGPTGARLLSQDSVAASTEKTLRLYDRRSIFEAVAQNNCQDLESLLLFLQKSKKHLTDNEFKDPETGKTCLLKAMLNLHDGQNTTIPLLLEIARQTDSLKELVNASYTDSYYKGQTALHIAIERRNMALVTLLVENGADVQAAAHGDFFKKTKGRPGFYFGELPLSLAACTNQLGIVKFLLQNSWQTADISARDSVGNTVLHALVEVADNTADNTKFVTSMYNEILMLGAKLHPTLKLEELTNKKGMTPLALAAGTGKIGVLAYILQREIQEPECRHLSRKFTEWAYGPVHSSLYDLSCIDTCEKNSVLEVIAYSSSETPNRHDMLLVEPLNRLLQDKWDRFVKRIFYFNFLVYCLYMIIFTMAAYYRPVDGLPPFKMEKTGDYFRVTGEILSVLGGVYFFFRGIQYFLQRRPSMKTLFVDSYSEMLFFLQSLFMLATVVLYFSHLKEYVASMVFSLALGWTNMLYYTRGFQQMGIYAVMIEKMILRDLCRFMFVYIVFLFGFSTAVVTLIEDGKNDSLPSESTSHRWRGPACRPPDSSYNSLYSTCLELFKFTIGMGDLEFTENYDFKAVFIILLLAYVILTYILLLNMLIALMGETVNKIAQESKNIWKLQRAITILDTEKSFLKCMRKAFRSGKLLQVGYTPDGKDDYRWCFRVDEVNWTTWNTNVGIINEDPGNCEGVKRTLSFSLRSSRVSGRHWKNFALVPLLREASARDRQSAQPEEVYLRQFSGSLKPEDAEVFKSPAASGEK
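Fluo-8 calcium influx in TRPV1-expressing cells, kinetic read (ex 480/em 520 nm). Compound added and read 3 min for agonist activity, followed by capsaicin at EC20 final and 2 min further read for enhancement.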
ELG1 DNA repair: ELG1-dependent DNA repair inhibition | HEK293T ELG1-luciferase reporter, luminescence, 16 h; DNA damage induced by 5-fluorouridine | Potency, µM (highest dose often 46.1 µM), inactives show top-dose activity change, negative = inhibition, most hits filed as inhibitors | AID 504467 | hit rate 2.3% among 330,000; note: potency is the fitted concentration of half-maximal effect; % is set by controls: 0 for no effect and ±100 for the full control effect; nearly all actives have a fitted effect of over 55% in size
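Quantitative HTS, concentration-response format. 2,000 cells/well co-treated with 5-fluorouridine and compound, 16 hr in 5% CO2 at 37 °C; ONE-Glo luminescence read after 30 min.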
FUS yeast rescue: suppressors of FUS proteinopathy in yeast | S. cerevisiae FUS-expressing, growth rescue, OD600, 24 h | Potency, µM (series often up to 76.6 µM), usual class: activators | hit rate 0.24% among 390,000;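 note: potency is the fitted concentration of half-maximal effect; plate controls were DMSO vehicle for no effect and reference control for full effect; nearly all actives have a fitted effect of over 55% in size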
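Compound concentration series was pinned onto galactose-induced FUS-expressing yeast seeded at OD 0.005. Plates sat 24hr at 30C; absorbance at 600 nm gave growth. DMSO served as background control.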
Giardia kill: Giardia lamblia killing; Giardia lamblia trophozoite viability; activity change, % at 7.66 µM, hits read low; hit rate 0.15% among 340,000; AID 540267; in the data active = activity change below about -80%; inconclusive = between about -30% and that limit;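 note: parasites exposed to compound for two days anaerobically before the ATP read; % is set by controls: 0 for no effect and ±100 for the full control effect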
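Killing of trophozoites was scored by loss of ATP luminescence after a 48 hrs anaerobic exposure to compounds at 37 deg C, using 100 cells per well.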
TRPV1 agonist: activates the human vanilloid receptor TRPV1; TRPV1-expressing cells, Fluo-8 calcium influx, agonist mode; hit rate 0.19% among 320,000; Q8NER1; activation, % at 8.33 µM; AID 540275; in the data active = activation above about 80%; inconclusive = between about 30% and that limit; note: 0% is about no effect
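TRPV1-expressing cells were cultured overnight at 35.5C and loaded with Fluo-8 calcium dye for 40 to 90 min at room temperature. After a 10 s baseline, compound was added and calcium influx was read kinetically for 3 min (ex 480/em 520 nm).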
An asterisk follows results filed as active; i = inactive; ? = inconclusive; . = no result shown. Unless noted, calls come from the whole dose curve; as a rule, active = well fitted curve in the direction sought with a large enough effect; inconclusive = small, poorly fitted or top-dose-only effect, or another doubt; inactive = no such curve, though single readings can be large; an effect the other way counts as inactive or inconclusive.

SMILES	TRPV1 potentiator	ELG1 DNA repair	FUS yeast rescue	Giardia kill	TRPV1 agonist
COc1cc(OC)c(N(C)S(=O)(=O)c2cccc(C(=O)OCc3c(C)noc3C)c2)cc1Cl	1	18µM*	i	-6	2
CCOc1ccc(C(=O)Nc2cccc(NC(=O)c3ccc(Cl)cc3Cl)c2)cc1	.	.	i	.	.
Cc1ccc(C)n1-c1sc2c(c1C(=O)O)CCCC2	6	?	i	-21	0
CCOc1ccccc1CNC(=O)c1nn(C)c2c1CS(=O)(=O)c1ccccc1-2	2	16µM*	i	-12	2
CC(C)CC(=O)Nc1nc2c(s1)CC(C(C)(C)C)CC2 (configuration not stated)	.	.	i	.	.
O=C(CSc1ccccc1C(=O)N1CCN(c2ccccc2)CC1)N1CCCC1	-6	15%	i	-3	-1
Cc1ccc(S(=O)(=O)C2(C(=O)N3CCN(c4cc(C)ccc4C)CC3)CC2)cc1	-15	26µM*	?	0	?
Cc1cc2cc(CN(CCN(C)C)C(=S)NCc3ccco3)c(=O)[nH]c2cc1C	-10	?	?	33	?
Oc1c(N=NC(=S)Nc2ccccc2F)c2ccccc2n1Cc1cccc(Cl)c1	7	?	i	13	-4
Cc1cccc(-c2nc3c4ccccc4nc(N4CCN(c5ccccc5F)CC4)n3n2)c1	.	.	i	.	.
CCOc1ccc(CN(C)CC(=O)Nc2ccc3c(c2)CCC3)cc1OC	-21	16µM*	i	-5	?
CCN(C(=O)CSc1nnc(-c2cc3occc3n2C)n1-c1ccccc1C)c1ccccc1	.	.	i	.	.
CCOc1ccc(N(C)S(=O)(=O)c2ccc(C)c(C(=O)N3CCN(Cc4ccc5c(c4)OCO5)CC3)c2)cc1	.	16µM*	i	-7	.
Cc1ccccc1CN(c1ccc(C(=O)Nc2ccccc2C(=O)NCc2ccco2)cc1)S(C)(=O)=O	?	7.3µM*	i	-2	-8
Cc1nn(-c2ccccc2)c(N2CCCC2)c1/C=N/NC(=O)c1cc(-c2ccccn2)nc2ccccc12	7	8.2µM*	i	5	0
O=[N+]([O-])c1cccn2cc(-c3ccc(Br)cc3)nc12	-3	?	?	-99*	-4
CCCn1c(C)cc(C(=O)CN2C(=O)c3ccccc3S2(=O)=O)c1C	.	.	i	.	.
CSc1ccc(N/N=C(/C#N)S(=O)(=O)C(C)(C)C)cc1	?	18µM*	i	-17	-1
Cc1ccc(-n2c(SCC(=O)N3CC(=O)Nc4ccccc43)nc3ccccc3c2=O)cc1	-1	18µM*	.	-28	2
Cn1c(CCN2CCN(c3ccccn3)CC2)nc2cc(NC(=O)COc3ccc(Cl)cc3)ccc21	28	9.2µM*	i	9	0
COCCCn1c(-c2ccco2)nc2ccccc2c1=O	-16	-2%	i	-15	-4
C=CCn1c(SCC(=O)c2cc(C)n(Cc3cccs3)c2C)nnc1-c1ccncc1	7	16µM*	?	-1	1
COCCN1Cc2cc3cc(C)ccc3nc2SC1=Nc1cccc(OC)c1	0	?	i	-22	17
O=C(CSc1nc2c([nH]c3ccccc32)c(=O)n1-c1ccc(Cl)cc1)N1CCc2ccccc21	.	.	i	.	.
Cc1ccc(C(C)C)c(OCCn2ccnc2C)c1	4	0%	i	5	2
SMILES	TRPV1 potentiator	ELG1 DNA repair	FUS yeast rescue	Giardia kill	TRPV1 agonist
COc1ccc(CNC(=O)COC(=O)/C=C/c2cccc(Br)c2)cc1OC	?	8%	i	11	87*
CC(C)Cn1nc(NC(=O)c2cccs2)c2cc3ccccc3nc21	-22	21µM*	i	1	?
CN(C)S(=O)(=O)N1CCC(Oc2cccc(C(=O)NC3CCCCC3)c2)CC1	-5	-17%	i	-20	8
N#Cc1ccc(C(C(=O)Nc2ccc3c(c2)OCCO3)n2c(=O)c(-c3ccco3)nc3ccccc32)cc1 (configuration not stated)	.	.	6.3µM*	.	.
COC(CNC(=O)c1cn(C)c2ccc(S(=O)(=O)N(C)C3CCCCC3)cc2c1=O)OC	2	5.2µM*	i	-1	0
Cc1ccc(NS(=O)(=O)c2cc(NC(=O)c3ccc4c(c3)NC(=O)CS4)ccc2C)c(C)c1	-3	18µM*	i	-29	2
CCn1c(SCC(=O)N2CCOCC2)nc2sc3c(c2c1=O)CCCC3	1	5%	i	16	?
COc1ccc(C(=O)Nc2ccc(Cl)cc2C(=O)NCc2ccco2)cc1OC	1	16µM*	i	-3	-4
CC(OC(=O)CC1CCCCC1)C(=O)Nc1ccc(F)cc1 (configuration not stated)	-15	5%	i	6	83*
Cc1onc(-c2ccccc2Cl)c1C(=O)N1CCCCC1	-4	0%	i	-5	4
O=C(Nc1cccnc1)c1ccc([N+](=O)[O-])s1	-15	?	i	-87*	2
Cc1ccc(Oc2c(C)nc(-c3ccccc3)[nH]c2=O)cc1	-2	?	i	-3	?
COc1ccc(N2CC(C)Cn3c2nc2c3c(=O)n(Cc3ccccc3)c(=O)n2C)c(OC)c1 (configuration not stated)	23	18µM*	i	35	16
CCCCN=c1scc(-c2ccc3c(c2)NC(=O)CO3)n1N=C1CCCC1	-8	23µM*	?	-12	8
COc1ccc(-c2csc(NC(=O)C3CC(=O)N(c4ccc5c(c4)OCCO5)C3)n2)cc1 (configuration not stated)	-7	23µM*	.	6	-4
COc1cccc(-c2nc(CS(=O)(=O)CC(=O)NCCc3cc(OC)ccc3OC)c(C)o2)c1	-2	21µM*	i	-6	5
CC1CC(C)CN(C(=O)/C=C/c2ccc([N+](=O)[O-])s2)C1 (configuration not stated)	?	?	i	?	-14
Cc1cc(C)nc(NC(=NCCc2c[nH]c3ccccc23)NC(=O)Nc2ccc(Cl)c(Cl)c2)n1	-12	?	i	13	-5
Cc1cc(C)cc(NC(=O)c2ccc(Cn3nc(C)c(Cl)c3C)o2)c1	12	21µM*	?	-3	3
Cc1ccc(Cn2nnc3c(=O)n(CC(=O)N4CCN(c5ccccc5)CC4)cnc32)cc1	23	15µM*	i	1	4
CNc1ccc(C=C2C=Cc3ccccc32)cc1	.	.	i	-2	.
Cc1ccc(SCc2cc(=O)[nH]c(/N=C(\N)Nc3ccccc3Sc3ccccc3)n2)cc1	20	-1%	.	-8	4
COC(=O)c1ccccc1NC(=O)Cn1nc(C)c2nn(-c3ccc(Cl)cc3)c(C)c2c1=O	.	.	i	.	.
O=C(CN1CCN(Cc2ccccc2)CC1)N/N=C/c1ccc(Br)s1	-1	9.2µM*	i	5	-4

Screening results (PubChem)
